This is a sample that favours compounds with a hit; in the whole collection about 10% have one here.
GLS inhibitor: blocks human kidney-isoform glutaminase activity; GLS enzymatic activity, qHTS titration; Potency, µM (titrated, usually from 45.5 µM), inactives show at the top dose activity change, negative = inhibition, usual class: inhibitors; actives 0.21% (n = 410,000); also: % is scaled to controls: 0 for no effect and ±100 for the full control effect
Target sequence (O94925 whole entry, looked up, canonical isoform): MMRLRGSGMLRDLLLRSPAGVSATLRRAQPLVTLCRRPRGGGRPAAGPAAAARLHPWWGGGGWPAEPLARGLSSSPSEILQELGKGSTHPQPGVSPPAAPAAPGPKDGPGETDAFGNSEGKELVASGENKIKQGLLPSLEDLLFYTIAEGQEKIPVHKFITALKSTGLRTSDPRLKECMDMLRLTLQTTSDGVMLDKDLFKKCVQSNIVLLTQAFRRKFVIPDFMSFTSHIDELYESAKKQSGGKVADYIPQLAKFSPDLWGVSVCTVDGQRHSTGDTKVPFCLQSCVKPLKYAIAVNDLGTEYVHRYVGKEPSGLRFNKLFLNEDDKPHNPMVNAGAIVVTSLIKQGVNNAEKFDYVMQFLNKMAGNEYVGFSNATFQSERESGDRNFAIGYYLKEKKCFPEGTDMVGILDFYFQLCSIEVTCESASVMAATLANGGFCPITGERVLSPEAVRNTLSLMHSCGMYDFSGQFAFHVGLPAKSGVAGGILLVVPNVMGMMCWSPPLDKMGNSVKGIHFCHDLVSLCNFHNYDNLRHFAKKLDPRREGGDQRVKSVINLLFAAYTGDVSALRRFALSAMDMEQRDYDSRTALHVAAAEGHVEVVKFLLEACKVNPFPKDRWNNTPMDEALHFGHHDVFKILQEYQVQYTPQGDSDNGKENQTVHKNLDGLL
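hKGA in 45 mM KH2PO4 pH 8.2, 0.02% Tween-20 with pin-transferred compounds; 1 mM L-glutamine (stock) plus glutamate oxidase/HRP/Amplex Red coupling added. Fluorescence read initially and after 30 min at RT.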
HP1b chromo inh: HP1-beta chromodomain-methylated histone interaction inhibition; P83916; AlphaScreen HP1-beta / biotin-H3K9me3 peptide binding; Potency, µM (top dose mostly 114 µM), for the others: top-dose activity change, negative = inhibition, actives largely listed as inhibitors; actives 0.56% (n = 390,000); AID 540317; also: nearly all actives have a fitted effect of over 70% in size
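HP1-beta protein (50 nM final) preincubated 30 min at room temperature with biotinylated H3(1-18)K9me3 peptide (50 nM) in PBS pH 7.4, 0.01% Tween-20, then compound added for 30 min. AlphaScreen streptavidin donor/nickel chelate acceptor beads (10 ug/mL final), 30 min dark, luminescence read.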
JMJD2A Tudor: inhibitors of human JMJD2A Tudor domain; O75164; AlphaScreen JMJD2A-Tudor / H3K4me3 peptide binding; Potency, µM (titrated, usually from 114 µM), inactives show at the highest dose activity change, negative = inhibition, hits mostly inhibitors; actives 4.4% (n = 390,000); AID 504339; also: % is scaled to controls: 0 for no effect and ±100 for the full control effect; nearly all actives have a fitted effect of over 50% in size
G9a inh: inhibitors of human histone lysine methyltransferase G9a. Potency, µM (doses to about 102 µM), for inactives: at the highest dose activity, negative = inhibition, usual class: inhibitors. actives 8.8% (n = 350,000). G9a H3K9 monomethylation, AlphaScreen, 2 h. AID 504332. Q96KQ7; also: % is scaled to controls: 0 for no effect and ±100 for the full control effect; nearly all actives have a fitted effect of over 75% in size
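Enzyme 20 nM + cpd, 15 min RT; add b-H3K9 pep 500 nM / SAM 20 uM; 2 h RT; anti-H3K9me1 Ab 0.5 ug/mL + SA donor / anti-rabbit acceptor beads 20 ug/mL each, 10 min; AlphaScreen read.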
BAZ2B inh: inhibitors of human BAZ2B bromodomain; Q9UIF8; AlphaScreen BAZ2B-H3K14Ac peptide displacement; Potency, µM (titrated, usually from 114 µM), for inactives: at the top dose activity change, negative = inhibition, actives largely listed as inhibitors; actives 4.4% (n = 360,000); AID 504333; also: % is scaled to controls: 0 for no effect and ±100 for the full control effect; nearly all actives have a fitted effect of over 60% in size
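BAZ2B (50 nM) with biotin-H3(5-23)K14Ac peptide (50 nM) in PBS pH 7.4, 0.01% Tween-20, preformed 30 min, then compound 30 min at room temperature; top concentration 110uM. AlphaScreen streptavidin donor/nickel chelate acceptor beads (10 ug/mL final), 20 min dark, signal read.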
* marks the source's active call; other numbers are inactive results; ? = inconclusive; · = no result given; ! = not active in a repeat; [ ] = dose if it differs, or a comment. Calls follow the shape of the dose curve; as a rule, active = well fitted curve in the direction sought with a large enough effect; inconclusive = small, poorly fitted or top-dose-only effect, or another doubt; inactive = no such curve, though single readings can be large; an effect the other way counts as inactive or inconclusive. Potency is read from the fitted curve at half-maximal effect.

SMILES	GLS inhibitor	HP1b chromo inh	JMJD2A Tudor	G9a inh	BAZ2B inh
COc1cc([C@H]2c3cc4c(cc3[C@@H](O)[C@@H]3COC(=O)[C@H]23)OCO4)cc(OC)c1OC	·	·	·	17.9%[21.5 µM]	·
CCC(=Nc1ccc(Cc2ccncc2)cc1)c1c(O)n(C)c(=O)n(C)c1=O	13.2%	20.2%	-8.6%	79.4µM*	-5.7%
Nc1ccc([N+](=O)[O-])cc1O	41.5%[99.4 µM]	·	·	·	·
CCN(CC)C(=O)c1ccc(NC(=O)CCn2nc(-c3ccc(Cl)cc3)c3ccccc3c2=O)cc1	-1.4%	-11.7%	-29.2%	-44.2%[59 µM]	-37.7%
C[C@H](N)Cc1cnc[nH]1	·	·	·	-38.7%[59 µM]	·
COC(=O)C1C=C2c3cccc4[nH]cc(c34)CC2N(C)C1 (centres undefined)	·	·	·	?	39.8µM*
CN1CC[C@@]2(C)c3cc(O)ccc3N(C)[C@@H]12	?	?	3.98µM*!	·	·
COc1cccc(CN2CCc3nc(N4CCN(c5ncccn5)CC4)ncc3C2)c1	1.3%	-6.7%	63.1µM*	-1.4%[12.7 µM]	39.8µM*
O=[N+]([O-])c1cccc(CN2CCN(Cc3ccc(Cl)cc3)CC2)c1	0.7%	?	0.794µM*	3.55µM*	20µM*
COC(=O)C1=C(C)N(Cc2ccco2)C(=O)/C1=C\c1ccc(N(C)C)cc1	14.9%	-72.8%	15.8µM*	?	?
COc1cc(OC)c(OC)cc1CN1CCN(C(=O)Cc2ccccc2)CC1	0.5%	?	17.8µM*	7.94µM*	?
Clc1ccc([C@@H](OCCN2CCCCC2)c2ccccc2)cc1	-3.5%[20 µM]	·	·	5.5%[21.5 µM]	·
CCn1cc(C(=O)N2CCC3(CC2)OCCO3)c(=O)c2cc(S(=O)(=O)N3CCCC3)ccc21	-1.5%	9.1%	-5.7%	3.4%[12.7 µM]	-0.4%
NC(N)=NCCCCCCCCCCN=C(N)N	·	·	·	-0.6%[59 µM]	·
C=CCN1C(=O)NC(=O)/C(=C/c2ccc(OC)c(CSc3ccccn3)c2)C1=O	31.7%	55.4%	79.4µM*	11.2µM*	14.1%[57.1 µM]
O=C(CCN1CCOCC1)Nc1ccc(Br)cc1C(=O)c1ccccc1	7.7%	32.8%	-25.6%	35.5µM*	-31.1%
Cc1ccccc1[N+](=O)[O-]	2.4%	100.3%	-10.3%	13.0%[0.501 µM]	-0.8%
CN1C(=O)C(C2c3ccccc3C(=O)N2Cc2ccccc2)C(=O)N(C)C1=O (centres undefined)	9.8%	17.4%	-28.5%	?	79.4µM*
O=C1C2CCCN2C(c2cccnc2)N1c1nccs1 (centres undefined)	3.0%	18.2%	?	12.6µM*	-35.3%
CC(N=Cc1c(O)[nH]c(=O)[nH]c1=O)c1ccccc1 (centres undefined)	2.5%	9.2%	-18.0%	5.62µM*	-1.3%
CN1C(=O)C(C2c3ccccc3C(=O)N2Cc2ccc([N+](=O)[O-])cc2)C(=O)N(C)C1=O (centres undefined)	-8.9%	55.7%	-24.6%	·	-11.2%
O=C(NC(O)C(Cl)(Cl)Cl)NC(O)C(Cl)(Cl)Cl (centres undefined)	5.4%	·	·	2.2%[12.7 µM]	·
CC1OC(O[C@H]2C[C@@H](O)[C@]3(CO)[C@@H]4C(CC[C@]3(O)C2)[C@@]2(O)CC[C@H](C3=CC(=O)OC3)[C@@]2(C)C[C@H]4O)C(O)C(O)C1O (some centres undefined)	-15.6%	·	·	27.7%[59 µM]	·
Cc1ccc(CN2CCN(Cc3ccccc3)CC2)cc1	20.9%	11.4%	-17.7%	·	?
c1ccc2c(CCNC3=NCCC3)c[nH]c2c1	30.7%	12.5%	-19.8%	1.2%[59 µM]	8.3%
SMILES	GLS inhibitor	HP1b chromo inh	JMJD2A Tudor	G9a inh	BAZ2B inh
CN1C(=O)N(C)C(=O)C2(Cc3cc(NC(=O)c4ccccc4Cl)ccc3N3CCCC32)C1=O (centres undefined)	2.3%	40.8%	?	·	-11.1%
O=C(Cc1ccccc1)N1CCN(Cc2ccccc2Cl)CC1	3.6%	?	17.8µM*	44.7µM*	20µM*
NC(CCCCCP(=O)(O)O)C(=O)O (centres undefined)	·	·	·	5.97µM*	·
O=c1cc(-c2ccc(O)c(O)c2)oc2c(C3O[C@H](CO)[C@@H](O)[C@H](O)[C@H]3O)c(O)cc(O)c12 (some centres undefined)	-7.6%	4.2%	?	79.4µM*	?
NC(=O)c1ccc(N=Cc2c(O)n(Cc3ccco3)c(=O)[nH]c2=O)cc1	?	119.3%	?	39.8µM*	?
CN1CC[C@]23c4c5ccc(O)c4OC2C(O)CCC3[C@H]1C5 (some centres undefined)	54.2%[99.4 µM]	·	·	·	·
CN[C@H]1C[C@@H](N)[C@H](O)[C@@H](O[C@@H]2O[C@H](CO)[C@H](O)[C@@H]3O[C@]4(O[C@@H]23)O[C@H]([C@@H](N)CO)[C@H](O)[C@@H](O)[C@H]4O)[C@@H]1O	1.1%	·	·	·	·

Bioassay records deposited in PubChem BioAssay by National Center for Advancing Translational Sciences (NCATS).
